Reference: the supplement of paper PMC10849652
About 8,800 targets were measured; listed, in parts, are those with a hit and a random draw of the rest. About 0.5% of all pairs of compound and target were hits.

Assays:
Test in all cases: log2 fold change, soluble protein after heating vs DMSO (PISA); higher = thermal stabilisation; K562 lysate, 10 uM; active = over 0.2 and 3.5 SD of the protein, either way, in both replicates (recomputed)
nilotinib = compound: Cc1cn(-c2cc(NC(=O)c3ccc(C)c(Nc4nccc(-c5cccnc5)n4)c3)cc(C(F)(F)F)c2)cn1 [nilotinib]
In short: (§1)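 Log-two fold change in thermal stability relative to solvent controls is reported from duplicates. For each sample, crude K562 extract from dounce-homogenised pellets in PBS pH 7.4 with 1 mM MgCl2, at 1 mg/mL protein, was treated with 10 μM compound for 30 min. Aliquots heated for 3 min across 48°C-58°C were pooled, brought to 0.5% NP-40 at 4°C and cleared at 21,000xg for 90 min. The supernatant was quantified by TMTpro 16plex LC-MS/MS with channel sums equalised.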

[1] = compound: Cc1nc(Nc2n[nH]c3c2CN(C(=O)N[C@H](CN(C)C)c2ccccc2)C3(C)C)c2sccc2n1
In short: as §1

dasatinib = compound: Cc1nc(Nc2ncc(C(=O)Nc3c(C)cccc3Cl)s2)cc(N2CCN(CCO)CC2)n1 [dasatinib]
In short: as §1

[2] = compound: Cc1ncc(-c2ccnc(Nc3ccc(S(C)(=O)=O)cc3)n2)n1C(C)C
In short: as §1

[3] = compound: Cn1cc(-c2ccc3c(c2)CCN3C(=O)Cc2cccc(C(F)(F)F)c2)c2c(N)ncnc21
In short: as §1

quisinostat = compound: Cn1cc(CNCC2CCN(c3ncc(C(=O)NO)cn3)CC2)c2ccccc21 [quisinostat]
In short: as §1

tipifarnib = compound: Cn1cncc1[C@@](N)(c1ccc(Cl)cc1)c1ccc2c(c1)c(-c1cccc(Cl)c1)cc(=O)n2C [tipifarnib]
In short: as §1

[4] = compound: NC(=O)Nc1cc(-c2cccc(F)c2)sc1C(=O)N[C@H]1CCCNC1
In short: as §1

[5] = compound: NC(=O)c1cnc(N[C@@H]2CCCC[C@@H]2N)nc1Nc1cccc(-n2nccn2)c1
In short: as §1

[6] = compound: NC1(c2ccc(-c3nc4ccn5c(=O)[nH]nc5c4cc3-c3ccccc3)cc2)CCC1
In short: as §1

[7] = compound: NCC(=O)Nc1ccc(-n2nc(C(F)(F)F)cc2-c2ccc3c(ccc4ccccc43)c2)cc1
In short: as §1

vorinostat = compound: O=C(CCCCCCC(=O)Nc1ccccc1)NO [vorinostat]
In short: as §1

silmitasertib = compound: O=C(O)c1ccc2c(c1)nc(Nc1cccc(Cl)c1)c1ccncc12 [silmitasertib]
In short: as §1

[8] = compound: O=C1NC(=O)C(c2cnc3ccccn23)=C1c1cn2c3c(cc(F)cc13)CN(C(=O)N1CCCCC1)CC2
In short: as §1

entospletinib = compound: c1cn2cc(-c3ccc4cn[nH]c4c3)nc(Nc3ccc(N4CCOCC4)cc3)c2n1 [entospletinib]
In short: as §1

Measured: log2 fold change

COG3 (UniProt Q96JB2)
UniProt Q96JB2, sequence (Q96JB2 whole entry, looked up): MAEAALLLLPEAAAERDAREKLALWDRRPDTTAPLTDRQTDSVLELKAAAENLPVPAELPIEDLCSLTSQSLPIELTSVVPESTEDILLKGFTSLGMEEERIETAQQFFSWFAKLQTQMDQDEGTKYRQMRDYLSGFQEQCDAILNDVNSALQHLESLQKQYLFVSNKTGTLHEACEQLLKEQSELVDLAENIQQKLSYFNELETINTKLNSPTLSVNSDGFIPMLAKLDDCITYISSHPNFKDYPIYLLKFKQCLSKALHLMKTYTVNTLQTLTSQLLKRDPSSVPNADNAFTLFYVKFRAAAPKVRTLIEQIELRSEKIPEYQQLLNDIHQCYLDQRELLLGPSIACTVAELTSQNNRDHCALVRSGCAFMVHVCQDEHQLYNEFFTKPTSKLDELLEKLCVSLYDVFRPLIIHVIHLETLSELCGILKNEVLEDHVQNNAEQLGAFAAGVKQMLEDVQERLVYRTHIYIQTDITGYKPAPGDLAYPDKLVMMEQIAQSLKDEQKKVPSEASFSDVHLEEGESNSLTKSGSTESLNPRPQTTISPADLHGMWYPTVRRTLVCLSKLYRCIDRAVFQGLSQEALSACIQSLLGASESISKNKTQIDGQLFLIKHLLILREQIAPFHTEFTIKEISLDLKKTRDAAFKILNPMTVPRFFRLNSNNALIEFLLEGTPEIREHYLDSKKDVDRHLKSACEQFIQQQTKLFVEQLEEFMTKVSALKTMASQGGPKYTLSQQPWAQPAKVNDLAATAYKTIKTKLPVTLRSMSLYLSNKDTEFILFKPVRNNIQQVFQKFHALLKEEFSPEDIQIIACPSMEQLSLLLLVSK
inactive: nilotinib -0.02 | [1] -0.023 | dasatinib -0.13 | [2] -0.002 | [3] 0.023 | quisinostat -0.097 | tipifarnib 0.022 | [4] 0.044 | [5] 0.024 | [6] -0.083 | [7] 0.011 | silmitasertib 0.123 | [8] 0.06 | entospletinib -0.017
active: vorinostat -0.314

COX20 isoform 2 (UniProt Q5RI15)
inactive: nilotinib 0.051 | [1] -0.023 | dasatinib 0.07 | [2] -0.024 | [3] 0.013 | quisinostat -0.017 | tipifarnib 0.117 | [4] -0.026 | [5] -0.058 | [6] -0.03 | [7] -0.016 | vorinostat -0.079 | silmitasertib 0.011 | [8] -0.037 | entospletinib 0.026

DICER1 (UniProt Q9UPY3)
inactive: nilotinib 0.014 | [1] -0.014 | dasatinib -0.005 | [2] 0.045 | [3] -0.03 | quisinostat -0.072 | tipifarnib 0 | [4] 0.051 | [5] 0.045 | [6] -0.068 | [7] 0.022 | silmitasertib 0.042 | [8] 0.001 | entospletinib -0.004
active: vorinostat -0.58

CORO7 isoform 3 (UniProt P57737)
UniProt P57737, sequence (P57737 whole entry, looked up): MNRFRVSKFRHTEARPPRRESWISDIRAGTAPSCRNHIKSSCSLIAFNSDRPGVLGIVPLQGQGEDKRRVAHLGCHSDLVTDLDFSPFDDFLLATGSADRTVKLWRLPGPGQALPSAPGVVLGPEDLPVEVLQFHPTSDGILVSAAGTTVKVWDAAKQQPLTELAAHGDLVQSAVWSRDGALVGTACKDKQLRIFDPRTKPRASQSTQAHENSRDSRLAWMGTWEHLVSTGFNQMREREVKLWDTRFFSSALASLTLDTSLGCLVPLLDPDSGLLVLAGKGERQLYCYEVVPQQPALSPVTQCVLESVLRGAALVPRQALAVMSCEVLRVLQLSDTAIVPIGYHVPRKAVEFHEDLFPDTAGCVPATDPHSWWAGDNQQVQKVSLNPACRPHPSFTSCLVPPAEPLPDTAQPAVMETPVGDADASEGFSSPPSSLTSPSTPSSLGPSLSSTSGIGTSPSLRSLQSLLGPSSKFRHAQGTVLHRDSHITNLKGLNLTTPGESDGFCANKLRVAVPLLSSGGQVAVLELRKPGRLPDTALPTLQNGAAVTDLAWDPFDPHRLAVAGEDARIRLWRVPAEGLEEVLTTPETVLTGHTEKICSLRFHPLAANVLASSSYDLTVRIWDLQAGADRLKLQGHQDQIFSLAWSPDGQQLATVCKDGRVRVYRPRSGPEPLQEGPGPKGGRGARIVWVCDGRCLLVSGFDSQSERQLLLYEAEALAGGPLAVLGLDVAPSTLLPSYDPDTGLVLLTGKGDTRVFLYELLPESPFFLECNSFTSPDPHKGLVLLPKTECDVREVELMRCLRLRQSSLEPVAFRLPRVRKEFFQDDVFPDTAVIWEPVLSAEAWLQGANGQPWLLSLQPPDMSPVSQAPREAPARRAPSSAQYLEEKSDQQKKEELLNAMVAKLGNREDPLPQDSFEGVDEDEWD
inactive: nilotinib -0.006 | [1] 0.003 | dasatinib -0.032 | [2] 0.01 | [3] 0.019 | quisinostat -0.026 | tipifarnib 0.005 | [4] 0.012 | [5] -0.016 | [6] -0.013 | [7] -0.045 | vorinostat -0.176 | silmitasertib 0.042 | [8] 0.004 | entospletinib 0.005

DMAC2L (UniProt Q99766)
UniProt Q99766, sequence (Q99766 whole entry, looked up): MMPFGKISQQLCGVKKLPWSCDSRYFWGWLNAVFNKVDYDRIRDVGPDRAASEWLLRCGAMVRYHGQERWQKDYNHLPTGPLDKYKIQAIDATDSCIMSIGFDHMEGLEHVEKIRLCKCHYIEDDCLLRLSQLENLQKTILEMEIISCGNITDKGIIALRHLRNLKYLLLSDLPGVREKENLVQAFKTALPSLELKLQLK
inactive: nilotinib -0.021 | [1] 0.001 | dasatinib 0.059 | [2] -0.04 | [3] -0.009 | quisinostat 0.012 | tipifarnib -0.017 | [4] -0.032 | [5] -0.006 | [6] 0.111 | [7] -0.023 | vorinostat -0.174 | silmitasertib 0.037 | [8] -0.038 | entospletinib 0.022

CTNNBL1 (UniProt Q8WYA6)
UniProt Q8WYA6, sequence (Q8WYA6 whole entry, looked up): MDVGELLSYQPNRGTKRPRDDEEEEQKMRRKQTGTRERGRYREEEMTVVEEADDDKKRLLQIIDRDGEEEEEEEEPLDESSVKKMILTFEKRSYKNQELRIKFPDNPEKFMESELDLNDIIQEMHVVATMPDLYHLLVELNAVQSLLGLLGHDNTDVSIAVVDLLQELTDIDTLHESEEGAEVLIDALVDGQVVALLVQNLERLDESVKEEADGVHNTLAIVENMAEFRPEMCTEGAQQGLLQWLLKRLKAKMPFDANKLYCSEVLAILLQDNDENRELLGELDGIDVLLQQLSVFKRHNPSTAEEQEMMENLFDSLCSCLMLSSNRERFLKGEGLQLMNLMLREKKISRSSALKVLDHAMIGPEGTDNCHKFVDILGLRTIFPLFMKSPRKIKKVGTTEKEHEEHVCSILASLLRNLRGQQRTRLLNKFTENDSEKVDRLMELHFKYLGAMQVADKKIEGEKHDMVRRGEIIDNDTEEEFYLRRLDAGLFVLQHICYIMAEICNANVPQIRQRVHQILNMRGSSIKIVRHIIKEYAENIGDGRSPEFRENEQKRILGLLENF
inactive: nilotinib -0.034 | [1] 0.02 | dasatinib 0.025 | [2] -0.013 | [3] -0.065 | quisinostat -0.008 | tipifarnib -0.019 | [4] 0.02 | [5] 0.011 | [6] -0.138 | [7] -0.026 | vorinostat -0.046 | silmitasertib -0.044 | [8] -0.025 | entospletinib -0.011

CLASP1 (UniProt Q7Z460)
active: vorinostat -0.317
inactive: nilotinib -0.015 | [1] 0.021 | dasatinib -0.097 | [2] 0.013 | [3] 0.016 | quisinostat -0.085 | tipifarnib -0.051 | [4] -0.022 | [5] 0.012 | [6] -0.018 | [7] 0.018 | silmitasertib -0.015 | [8] -0.022 | entospletinib 0.029

DENND4A isoform 2 (UniProt Q7Z401)
inactive: nilotinib -0.02 | [1] -0.002 | dasatinib -0.008 | [2] 0.023 | [3] 0.008 | quisinostat -0.083 | tipifarnib -0.017 | [4] 0.058 | [5] 0.042 | [6] 0.008 | [7] 0.046 | silmitasertib 0.043 | [8] -0.02 | entospletinib -0.013
active: vorinostat -0.379

CKM (UniProt P06732)
inactive: nilotinib 0.033 | [1] 0 | dasatinib -0.056 | [2] 0.062 | [3] -0.093 | quisinostat -0.175 | tipifarnib -0.072 | [4] 0.068 | [5] -0.025 | [6] 0.007 | [7] 0.003 | vorinostat -0.053 | silmitasertib -0.025 | [8] -0.014 | entospletinib -0.026

CKS1B (UniProt P61024)
UniProt P61024, sequence (P61024 whole entry, looked up): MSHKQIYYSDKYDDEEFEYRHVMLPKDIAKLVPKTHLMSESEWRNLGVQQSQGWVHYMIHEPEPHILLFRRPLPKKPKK
inactive: nilotinib -0.03 | [1] 0.04 | dasatinib 0.065 | [2] -0.066 | [3] 0.011 | quisinostat 0.069 | tipifarnib 0.106 | [4] -0.051 | [5] 0 | [6] 0.11 | [7] -0.059 | vorinostat 0.115 | silmitasertib -0.004 | [8] -0.076 | entospletinib -0.021

DHRS3 (UniProt O75911)
inactive: nilotinib 0.007 | [1] 0.005 | [2] -0.028 | [3] 0.024 | quisinostat -0.031 | tipifarnib 0.06 | [4] 0.019 | [5] -0.078 | [6] -0.044 | [7] 0.032 | vorinostat -0.055 | silmitasertib -0.062 | [8] 0.025 | entospletinib 0.096
active: dasatinib 0.23

DOK1 (UniProt Q99704)
UniProt Q99704, sequence (Q99704 whole entry, looked up): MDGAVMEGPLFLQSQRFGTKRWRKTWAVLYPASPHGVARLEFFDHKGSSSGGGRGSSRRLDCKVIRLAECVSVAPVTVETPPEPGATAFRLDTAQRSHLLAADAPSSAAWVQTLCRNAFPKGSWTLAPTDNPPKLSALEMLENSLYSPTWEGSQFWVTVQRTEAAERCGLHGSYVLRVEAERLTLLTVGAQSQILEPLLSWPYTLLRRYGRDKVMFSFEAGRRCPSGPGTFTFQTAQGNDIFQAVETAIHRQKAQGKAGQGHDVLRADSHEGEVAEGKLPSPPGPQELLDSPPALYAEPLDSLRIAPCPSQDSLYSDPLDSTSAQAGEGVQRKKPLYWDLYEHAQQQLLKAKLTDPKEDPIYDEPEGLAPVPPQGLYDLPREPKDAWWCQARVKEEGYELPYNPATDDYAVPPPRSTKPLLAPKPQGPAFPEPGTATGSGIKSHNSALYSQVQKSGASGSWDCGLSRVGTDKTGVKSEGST
active: vorinostat -0.297
inactive: nilotinib -0.019 | [1] 0.05 | dasatinib 0.014 | [2] -0.103 | [3] 0.023 | quisinostat -0.032 | tipifarnib 0.048 | [4] 0.07 | [5] -0.055 | [6] 0.018 | [7] -0.036 | silmitasertib -0.043 | [8] -0.012 | entospletinib -0.011

DDX20 (UniProt Q9UHI6)
UniProt Q9UHI6, sequence (Q9UHI6 whole entry, looked up): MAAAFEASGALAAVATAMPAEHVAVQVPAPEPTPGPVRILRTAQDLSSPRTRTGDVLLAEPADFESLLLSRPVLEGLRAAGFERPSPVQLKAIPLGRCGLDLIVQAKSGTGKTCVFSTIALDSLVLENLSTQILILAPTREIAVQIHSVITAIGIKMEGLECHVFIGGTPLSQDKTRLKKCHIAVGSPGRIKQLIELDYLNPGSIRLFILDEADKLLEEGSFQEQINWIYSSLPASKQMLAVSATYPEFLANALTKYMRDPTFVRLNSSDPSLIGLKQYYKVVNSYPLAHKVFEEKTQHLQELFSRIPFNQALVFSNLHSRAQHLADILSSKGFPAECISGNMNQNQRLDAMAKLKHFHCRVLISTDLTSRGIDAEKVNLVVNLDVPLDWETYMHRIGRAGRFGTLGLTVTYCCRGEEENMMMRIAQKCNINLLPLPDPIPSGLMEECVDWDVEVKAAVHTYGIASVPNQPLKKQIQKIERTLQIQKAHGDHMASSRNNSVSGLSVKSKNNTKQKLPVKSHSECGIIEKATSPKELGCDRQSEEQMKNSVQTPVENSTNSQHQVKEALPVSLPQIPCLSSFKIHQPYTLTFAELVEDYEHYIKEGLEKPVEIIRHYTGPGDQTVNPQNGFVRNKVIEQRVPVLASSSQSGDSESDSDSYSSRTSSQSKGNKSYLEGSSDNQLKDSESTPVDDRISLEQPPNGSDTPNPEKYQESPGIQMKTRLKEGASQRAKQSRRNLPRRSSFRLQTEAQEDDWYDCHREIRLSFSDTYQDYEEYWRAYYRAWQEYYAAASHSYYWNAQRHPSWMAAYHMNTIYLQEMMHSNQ
active: vorinostat -0.348
inactive: nilotinib -0.009 | [1] 0.008 | dasatinib -0.054 | [2] 0.003 | [3] 0.058 | quisinostat -0.058 | tipifarnib -0.01 | [4] 0.095 | [5] 0.03 | [6] -0.024 | [7] 0.007 | silmitasertib 0.069 | [8] 0.022 | entospletinib -0.008

DCUN1D4 isoform 3 (UniProt Q92564)
inactive: nilotinib 0.023 | [1] -0.007 | dasatinib -0.062 | [2] -0.009 | [3] -0.046 | quisinostat 0.066 | tipifarnib 0.017 | [4] -0.019 | [5] -0.036 | [6] -0.043 | [7] 0.066 | vorinostat 0.128 | silmitasertib -0.031 | [8] -0.121 | entospletinib -0.096

DFFB (UniProt O76075)
active: vorinostat 0.258
inactive: nilotinib 0.192 | [1] -0.062 | dasatinib 0.008 | [2] 0.155 | [3] 0.012 | quisinostat 0.038 | tipifarnib -0.013 | [4] -0.049 | [5] 0.026 | [6] -0.047 | [7] -0.003 | silmitasertib -0.025 | [8] 0.013 | entospletinib -0.011

CMBL (UniProt Q96DG6)
UniProt Q96DG6, sequence (Q96DG6 whole entry, looked up): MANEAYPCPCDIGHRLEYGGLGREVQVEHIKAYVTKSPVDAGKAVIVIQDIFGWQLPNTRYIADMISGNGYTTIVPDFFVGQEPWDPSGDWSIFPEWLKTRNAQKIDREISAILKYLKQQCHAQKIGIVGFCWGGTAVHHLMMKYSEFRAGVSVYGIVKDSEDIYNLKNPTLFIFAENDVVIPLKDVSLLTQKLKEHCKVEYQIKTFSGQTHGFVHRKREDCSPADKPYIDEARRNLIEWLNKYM
inactive: nilotinib -0.029 | [1] 0.054 | dasatinib 0.155 | [2] 0.006 | [3] -0.025 | quisinostat -0.047 | tipifarnib -0.001 | [4] -0.027 | [5] -0.023 | [6] 0.149 | [7] -0.065 | vorinostat 0.09 | silmitasertib 0.042 | [8] 0.071 | entospletinib 0.037

COG5 isoform 2 (UniProt Q9UP83)
UniProt Q9UP83, sequence (Q9UP83 whole entry, looked up): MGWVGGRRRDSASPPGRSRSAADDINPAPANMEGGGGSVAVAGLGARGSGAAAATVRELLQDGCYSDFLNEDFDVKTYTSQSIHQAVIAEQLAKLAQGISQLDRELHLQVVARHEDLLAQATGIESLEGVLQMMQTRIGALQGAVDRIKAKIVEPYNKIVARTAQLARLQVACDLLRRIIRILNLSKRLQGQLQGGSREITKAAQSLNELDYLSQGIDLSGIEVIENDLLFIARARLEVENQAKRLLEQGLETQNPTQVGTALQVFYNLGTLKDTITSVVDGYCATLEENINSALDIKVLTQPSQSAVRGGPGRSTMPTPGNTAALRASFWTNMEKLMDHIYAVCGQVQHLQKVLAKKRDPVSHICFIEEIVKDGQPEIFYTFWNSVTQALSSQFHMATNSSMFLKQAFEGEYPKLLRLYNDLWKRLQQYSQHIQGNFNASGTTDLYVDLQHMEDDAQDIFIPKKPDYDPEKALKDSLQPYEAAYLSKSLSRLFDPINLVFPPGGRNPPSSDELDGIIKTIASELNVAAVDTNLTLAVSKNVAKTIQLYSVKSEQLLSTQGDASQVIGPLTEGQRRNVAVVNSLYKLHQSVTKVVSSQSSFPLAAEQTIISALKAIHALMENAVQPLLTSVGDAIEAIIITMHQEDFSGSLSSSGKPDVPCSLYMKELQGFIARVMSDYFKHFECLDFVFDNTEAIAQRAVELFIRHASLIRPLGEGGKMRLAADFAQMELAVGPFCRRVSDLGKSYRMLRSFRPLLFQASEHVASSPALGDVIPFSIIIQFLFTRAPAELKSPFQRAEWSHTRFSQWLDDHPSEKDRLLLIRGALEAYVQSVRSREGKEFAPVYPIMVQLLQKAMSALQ
inactive: nilotinib -0.023 | [1] 0.057 | dasatinib -0.153 | [2] -0.003 | [3] 0.037 | quisinostat -0.031 | tipifarnib -0.019 | [4] 0.043 | [5] -0.081 | [6] -0.12 | [7] -0.005 | silmitasertib 0.073 | [8] -0.029 | entospletinib 0.038
active: vorinostat -0.342

COTL1 (UniProt Q14019)
inactive: nilotinib 0.021 | [1] 0.003 | dasatinib 0.024 | [2] 0.031 | [3] 0.023 | quisinostat 0.017 | tipifarnib 0.055 | [4] -0.075 | [5] -0.028 | [6] -0.011 | [7] -0.03 | vorinostat 0.147 | silmitasertib 0 | [8] -0.021 | entospletinib 0.023

CMSS1 (UniProt Q9BQ75)
active: vorinostat -0.272
inactive: nilotinib -0.025 | [1] 0.014 | dasatinib -0.019 | [2] 0 | [3] 0.014 | quisinostat 0.023 | tipifarnib 0.06 | [4] 0.013 | [5] 0.004 | [6] 0.031 | [7] 0.025 | silmitasertib 0.038 | [8] -0.024 | entospletinib -0.013

DLD (UniProt P09622)
inactive: nilotinib 0.02 | [1] 0.001 | dasatinib 0.003 | [2] 0.011 | [3] -0.022 | quisinostat -0.014 | tipifarnib 0.003 | [4] -0.015 | [5] -0.009 | [6] 0.005 | [7] -0.003 | silmitasertib 0.004 | [8] 0.008 | entospletinib 0.01
active: vorinostat -1.96

DGCR8 (UniProt Q8WYQ5)
inactive: nilotinib -0.01 | [1] -0.002 | dasatinib -0.061 | [2] -0.029 | [3] -0.02 | quisinostat -0.007 | tipifarnib 0.03 | [4] -0.032 | [5] -0.048 | [6] 0.003 | [7] -0.027 | silmitasertib -0.041 | [8] -0.054 | entospletinib -0.066
active: vorinostat -0.38
